ERAP1 HTS inh: blocks human ERAP1 aminopeptidase activity; Q9NZ08; recombinant ERAP1, Leu-AMC fluorescence, 60 min; inhibition, % at 10.7 µM; hit rate 0.15% among 340,000; AID 652197;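 active = mean replicate inhibition of at least 30%, or all replicates individually reaching that 30% level; inactive = mean below 30% and not every replicate reaching it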;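 also: 0% = neutral control wells and 100% = L-leucinethiol positive control wells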
PGC1a acetyl inh: PGC1a acetylation modulation, inhibitor mode. U2OS PGC1a acetylation, AlphaScreen anti-acetyl-lysine; with virally co-expressed GCN5 acetyltransferase. inhibition, % at 15.6 µM. hit rate 0.17% among 350,000;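 active = every replicate shows inhibition of at least 40%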;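 also: 0% = neutral control wells and 100% = positive control wells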
MLL AF4-AF9 inh: blocks AF4 peptide binding to human AF9; P42568; AlphaScreen, biotin-AF4 peptide binding to FLAG-AF9; inhibition, % at 10 µM; hit rate 0.47% among 350,000; AID 651704;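 active = every replicate reaching a set inhibition limit, whatever the replicate mean, cut at about 25% in these data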;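 also: 0% = plate neutral control median and 100% = total signal loss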
RAD52 inh: inhibitors of human RAD52 DNA annealing; recombinant RAD52 DNA annealing, FRET fluorescence; inhibition, % at 18.7 µM; hit rate 0.46% among 360,000;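 active = every replicate showing at least 50% inhibition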
RAD54 inh: blocks human RAD54 Holliday junction branch migration; FAM/BHQ fluorescence; AID 602329; inhibition, % at 10.4 µM; hit rate 0.14% among 360,000;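 active = mean normalized replicate activity at least 40 and at least half of replicates scoring 40 or more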;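 also: 0% = median of neutral control wells and 100% = median of positive control wells; inhibitors cause a drop in the FAM fluorescence signal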
INS-1E GSIS act: GLuc luminescence reporter in INS-1E cells, primary screen for activators of glucose-dependent secretion of insulin; INS-1E GLuc reporter insulin secretion, 2-3 h; activation, % at 16.6 µM; hit rate 0.61% among 370,000;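 active = lowest replicate activation of at least 40%, so every replicate reaches that level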;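 also: 0% = median of neutral control wells and 100% = median of IBMX positive control wells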
An asterisk follows results filed as active; · = not tested or not shown; ! = repeats disagree. This is a sample that favours compounds with a hit; in the whole collection about 1.4% have one here.

SMILES	ERAP1 HTS inh	PGC1a acetyl inh	MLL AF4-AF9 inh	RAD52 inh	RAD54 inh	INS-1E GSIS act
C[C@@H]1CCCCO[C@@H](CN(C)Cc2ccc(C(F)(F)F)cc2)[C@@H](C)CN([C@H](C)CO)C(=O)c2cc(N(C)C)ccc2O1	0	-7	18	-15	2	-14
CCC(=O)OCCNc1cc(Sc2nc3ccccc3[nH]2)c2nonc2c1[N+](=O)[O-]	·	·	·	·	·	88*
CS(=O)(=O)N(Cc1ccc(Cl)cc1)c1ccc(C(=O)NCCC2=CCCCC2)cc1	·	-4	·	·	10	80*
CC(=O)N1C[C@@H]2C(c3ccccc3)[C@@H](C1)N2CC(F)(F)F (stereo partly drawn)	·	·	·	·	·	19
CN(C)CCN(C(=O)C1=COCCO1)c1nc2ccc(F)cc2s1	-5	-13	0	19	7	20
O=C(COC(=O)C1CCC1)NC(=O)c1ccccc1	-1	·	-1	-18	-9	42*
CN(C)CC#Cc1ccc([C@H]2[C@@H](CO)N3CCCCN(C(=O)CN(C)C)C[C@H]23)cc1	2	-3	2	87*	13	11
C[C@@H]1CN([C@@H](C)CO)C(=O)c2cc(NS(=O)(=O)c3ccc(Cl)cc3)ccc2O[C@@H](C)CCCCO[C@H]1CN(C)Cc1ccc2c(c1)OCO2	-2	-3	6	46	-7	-31
CCCCC1CCC(C(=O)OC(C)C(=O)Nc2ccc(NC(C)=O)cc2)CC1 (stereo not drawn)	75*	3	1	-2	1	11
C[C@@H](NC(=O)[C@@H]1[C@@H](CO)[C@@H]2Cn3c(cccc3=O)[C@@H]2N1CC1CC1)c1ccccc1	-3	·	0	1	1	-6
COC(=O)C1=C(C)N(Cc2cccc(C(F)(F)F)c2)C(=NCc2ccc(OC)cc2)NC1c1cccc(F)c1 (stereo not drawn)	1	·	·	-6	·	84*
COCCN=c1scc(-c2cccs2)n1/N=C/c1ccc(O)c(O)c1O	7	·	53*	-13	·	-25
CCOc1ccc(NC(=S)NC23CC4CC(CC(C4)C2)C3)cc1	0	2	-6	-29	8	1
CCCN1[C@@H]2c3ccc(C4=CCCC4)c(=O)n3C[C@H]1[C@H](CO)[C@H]2C(=O)NCc1ccccn1	-5	·	-27	-15	0	12
COc1ccc(CCNC(=O)CSc2cccc3cccnc23)cc1OC	2	10	-19	-5	7	41*
CN(C)CCCN(C(=O)CCc1ccccc1)c1nc2ccc(Br)cc2s1	3	-8	26*	41	6	23
O=C(CCN1CCCCC1)NCC[C@@H]1CC[C@@H](NC(=O)c2ccc(F)cc2)[C@@H](CO)O1	0	-4	-2	1	-5	14
CCS(=O)(=O)N1CC(=O)N2[C@H](C1)[C@H](c1ccc(C#Cc3cccc(F)c3)cc1)[C@@H]2CO	·	·	·	·	·	-18
CCOc1cc(/C=C/C(=O)O)ccc1OCCOc1ccccc1	1	·	-1	-10	10	25
Cc1ccc(S(=O)(=O)N2CCCCC2)cc1NC(=O)c1cc2ccccc2o1	5	-4	-5	-21	4	-10
CCOc1ccc(NC(=O)COC(=O)Cn2nc(C)c([N+](=O)[O-])c2C)cc1OCC	2	5	0	-7	2	49
O=C(NC1CCCCC1)C(c1ccc(F)cc1)N(Cc1ccccc1)C(=O)CN1C(=O)c2ccccc2S1(=O)=O (stereo not drawn)	·	·	·	·	-7	111*
O=C(Nc1ccc(F)cc1)N[C@@H]1CC[C@H](CCn2cc(-c3ccccc3F)nn2)O[C@@H]1CO	0	9	-1	-3	3	-23
CC(C)CN1CCN(C(=O)COC(=O)c2ccc(S(C)(=O)=O)c([N+](=O)[O-])c2)CC1	·	-68	-13	4	5	138*
C=C(C)CN1CCN(c2ccc(N3C(=O)CCCC3=O)cc2[N+](=O)[O-])CC1	·	9	-14	-10	2	50*
SMILES	ERAP1 HTS inh	PGC1a acetyl inh	MLL AF4-AF9 inh	RAD52 inh	RAD54 inh	INS-1E GSIS act
CCC(=O)N1[C@@H](CO)[C@@H](c2ccc(-c3ccccc3C)cc2)C12CN(C(C)=O)C2	1	-7	1	-13	·	-3
O=C(NC[C@@H]1CC[C@@H]2[C@@H](CN2Cc2cc(-c3ccccc3)on2)O1)c1ccc2c(c1)OCO2	-3	-4	-2	-9	·	·
CC(C)n1c(=O)[nH][nH]c1=S	85*	6	4	-11	-10	-6
CN(C)CC#Cc1ccc([C@@H]2[C@@H](CO)N3CCCCN(C(=O)Nc4cc(F)ccc4F)C[C@H]23)cc1	2	5	5	22	12	23
CCOC(=O)c1csc(-c2ccc3c(c2)CCO3)n1	0	-6	3	-4	11	·
O=C(Nc1cc2c3c(c1)C1CCCC1CN3CC1CCCC21)c1ccccc1 (stereo not drawn)	·	-5	·	·	50*	·
CO[C@H]1CN(C)C(=O)c2cc(NC(=O)c3ccno3)ccc2OC[C@H](C)N(S(C)(=O)=O)C[C@H]1C	·	7	-5	-57	-1	-5
Cc1nn(C(C)C(=O)c2cccc(Cl)c2)c(C)c1[N+](=O)[O-] (stereo not drawn)	-1	·	-2	-3	·	-11
Cc1ccnc(NS(=O)(=O)c2ccc(NC(=O)CCc3ccccc3)cc2)n1	0	·	2	-8	3	42*
CC(C)NC(=S)N=Nc1c(O)[nH]c2ccc(C(C)C)cc12	2	48*	-5	-7	5	-2
O=C(/C=C/c1ccc(Cl)cc1)NC(=S)Nc1ccc(NC(=O)c2ccco2)cc1	·	·	·	·	·	50*
C[C@@H]1CCCCO[C@H](CN(C)C(=O)CCC(F)(F)F)[C@H](C)CN([C@@H](C)CO)C(=O)c2cc(NC(=O)c3ccncc3)ccc2O1	·	·	·	·	·	11
COc1ccccc1NC(=O)N1CC[C@H]2[C@@H]1c1cc(-c3ccc(F)cc3)ccc1N(C)[C@H]2CO	1	-7	1	-10	1	6
COc1ccnc(N2CCN(c3cccc(C(F)(F)F)c3)CC2)c1C#N	·	-7	·	·	-13	73*
CC(=O)Nc1ccc(NC(=O)C(C)OC(=O)C2CCC2)cc1 (stereo not drawn)	1	·	1	-6	-5	17
Cc1ccc2c(c1)N(CCC(=O)NCCCN1CCCC1)C(=O)CO2	-5	-3	-1	-9	-7	-14
CCOC(=O)c1csc(-c2ccc(OC)c(OC)c2)n1	-2	·	-5	7	·	50*
CCCOc1ccc2c(c1)C(=NN=C(N)N)c1cc(OCCC)ccc1-2	1	-75	32*	4	12	124
C#CCOCCOCCOCCNc1nc(N2CCN(C(=O)[C@H](CCCN=C(N)N)n3cc(C(N)[C@@H](C)CC)nn3)CC2)nc(N2CCN(C(=O)[C@H](CC(N)=O)n3cc([C@@H](N)CC(N)=O)nn3)CC2)n1 (stereo partly drawn)	-2	3	25*	13	-51	25
CC(O)c1nc2ccccc2n1C/C=C/c1ccccc1 (stereo not drawn)	·	·	·	·	3	·
